# From PubChem BioAssay (NCATS)
# Records with an inconclusive call do not appear. Where a call stands in place of a potency, no number is given. Unmarked numbers belong to inactive results. Activity calls are given as the source filed them. Calls come from the whole dose curve; as a rule, active = well fitted curve in the direction sought with a large enough effect; inconclusive = small, poorly fitted or top-dose-only effect, or another doubt; inactive = no such curve, though single readings can be large; an effect the other way counts as inactive or inconclusive.
# Key:
# [1] = target: Aldehyde dehydrogenase, mitochondrial (Homo sapiens) (UniProt P05091); assay: qHTS for Inhibitors of the Aldehyde Dehydrogenase Family (ALDH2) Primary screen (AID 2061308); note: nearly all actives have a fitted effect of over 55% in size; note: potency is the fitted concentration of half-maximal effect
# [2] = target: Retinaldehyde dehydrogenase 3 (Homo sapiens) (UniProt P47895); assay: qHTS for Inhibitors of the Aldehyde Dehydrogenase Family (ALDH1A3) Validation screen (AID 2061312); note: nearly all actives have a fitted effect of over 45% in size
# [3] = target: Retinaldehyde dehydrogenase 3 (Homo sapiens) (UniProt P47895); assay: qHTS for Inhibitors of the Aldehyde Dehydrogenase Family (ALDH1A3) Primary screen (AID 2061315)
# [4] = BET inhibitor-based combinations targeting novel dependencies in MECOM-rearranged (r) AML: SET-2 cell line (AID 2202231); details: SET-2 AML cells viability, CellTiter-Glo luminescence, 48 h; viability: active compounds read low, concentration not given here; note: nearly all actives have a fitted effect of over 35% in size; note: potency is the fitted concentration of half-maximal effect
# Procedure, shortened: (§1)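 Here, 11-point titrations of each agent were applied to 500 seeded cells and incubated 48 hr; CellTiter-Glo signal, scaled against DMSO and empty wells, was integrated as AUC, then Z-scored within the individual line.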
# [5] = BET inhibitor-based combinations targeting novel dependencies in MECOM-rearranged (r) AML: UCSD-AML1 cell line (AID 2202235); note: series mostly up to about 46 µM; nearly all actives have a fitted effect of over 40% in size
# Procedure, shortened: (§2)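 Normalized to DMSO and empty-well controls, the luminescence data from CellTiter-Glo after 48 hr drug exposure were fitted across 11 concentrations. Reported metrics are area under the dose-response curve and its Z-transformed form.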
# [6] = BET inhibitor-based combinations targeting novel dependencies in MECOM-rearranged (r) AML: AML-194 cell line (AID 2202237; note: nearly all actives have a fitted effect of over 40% in size; note: potency is the fitted concentration of half-maximal effect)
# Procedure, shortened: as §1
# [7] = target: Retinal dehydrogenase 2 (Homo sapiens) (UniProt O94788); assay: qHTS for Inhibitors of the Aldehyde Dehydrogenase Family (ALDH1A2) Confirmation screens (AID 2061314); note: nearly all actives have a fitted effect of over 65% in size; note: potency is the fitted concentration of half-maximal effect
# [8] = BET inhibitor-based combinations targeting novel dependencies in MECOM-rearranged (r) AML: MV-4-11 cell line (AID 2202233); note: potency is the fitted concentration of half-maximal effect; nearly all actives have a fitted effect of over 45% in size
# Procedure, shortened: as §2
# [9] = BET inhibitor-based combinations targeting novel dependencies in MECOM-rearranged (r) AML: OCI-AML3 cell line (AID 2202232); details: Potency: OCI-AML3 viability; note: potency is the fitted concentration of half-maximal effect; nearly all actives have a fitted effect of over 35% in size
# Procedure, shortened: as §1
# [10] = BET inhibitor-based combinations targeting novel dependencies in MECOM-rearranged (r) AML: HNT-34 cell line (AID 2202234); note: potency is the fitted concentration of half-maximal effect; nearly all actives have a fitted effect of over 35% in size
# Procedure, shortened: as §2
# [11] = BET inhibitor-based combinations targeting novel dependencies in MECOM-rearranged (r) AML: AML-191 cell line (AID 2202236; note: potency is the fitted concentration of half-maximal effect; nearly all actives have a fitted effect of over 35% in size)
# Procedure, shortened: as §1
# [12] = target: Aldehyde dehydrogenase 1A1 (Homo sapiens) (UniProt P00352); assay: qHTS for Inhibitors of the Aldehyde Dehydrogenase Family (ALDH1A1) Confirmatory screens (AID 2061316); note: nearly all actives have a fitted effect of over 65% in size; note: potency is the fitted concentration of half-maximal effect
smiles,measurement,setting,value
Cc1cnc(-c2ccccc2C(C)C)nc1NCc1ccc(-n2ccnn2)cc1,Potency,[1],inactive
same,Potency,[2],inactive
same,Potency,[3],inactive
same,viability,[4],86.2%
same,Potency,[5],inactive
same,Potency,[6],inactive
CC(=O)Nc1ccc(-c2csc(N3CCC(C(N)=O)CC3)n2)cc1,Potency,[1],inactive
same,Potency,[7],22.5 µM (active)
same,Potency,[3],inactive
C=C(c1ccc(C(=O)O)cc1)c1cc2c(cc1C)C(C)(C)CCC2(C)C,Potency,[1],inactive
same,Potency,[2],inactive
same,Potency,[3],inactive
same,viability,[4],115%
same,Potency,[8],0.148 µM (active)
same,Potency,[6],inactive
COC(C)(C)CCn1nc(Nc2c(C)cccc2C)c2cnc(Nc3ccc(OCCN4CCCC4)c(F)c3)nc21,Potency,[1],inactive
same,Potency,[2],inactive
same,Potency,[3],inactive
same,Potency,[4],18.6 µM (active)
same,Potency,[9],20.9 µM (active)
same,Potency,[8],5.25 µM (active)
same,Potency,[10],0.0661 µM (active)
same,Potency,[11],14.8 µM (active)
same,Potency,[6],14.8 µM (active)
O=C(CSc1nnc(-c2cccc(S(=O)(=O)N3CCCC3)c2)n1-c1ccccc1)Nc1ccc(C(=O)O)cc1,Potency,[1],inactive
same,Potency,[3],inactive
CN1CCN(c2cccc(Nc3nn4c(=O)c5ccc(N(C)C)cc5nc4s3)c2)CC1,Potency,[1],inactive
same,Potency,[7],14.2 µM (active)
same,Potency,[12],11.3 µM (active)
CS(=O)(=O)c1ccccc1-c1csc(N2CCC(C(N)=O)CC2)n1,Potency,[1],inactive
same,Potency,[3],inactive
CN(Cc1ccco1)c1ncnc2ccc(-c3ccc4c(ccn4C)c3)cc12,Potency,[1],inactive
same,Potency,[3],inactive
O=S(=O)(c1ccccc1)N1CCN(c2nc(C3CC3)nc3ccccc23)CC1,Potency,[1],inactive
same,Potency,[3],inactive
N#Cc1c(-c2cccc([N+](=O)[O-])c2)no[n+]1[O-],Potency,[1],7.94 µM (active)
same,Potency,[7],5.04 µM (active)
same,Potency,[3],inactive
same,Potency,[12],12.7 µM (active)
Cc1ccc(S(=O)(=O)Nc2ccccc2C(=O)Nc2ccc(-c3ccccc3)nn2)cc1,Potency,[1],inactive
same,Potency,[3],inactive
Cc1ccc(NS(=O)(=O)c2ccc3c(c2)C(Cl)(Cl)C(=O)N3)cc1C,Potency,[1],inactive
same,Potency,[7],3.18 µM (active)
same,Potency,[3],inactive
same,Potency,[12],7.12 µM (active)
O=C1CCc2cc(S(=O)(=O)Nc3ccc(Cl)cc3)ccc2N1,Potency,[1],inactive
same,Potency,[3],inactive
CSc1ccccc1-c1ccc(Nc2nc(-c3ccncc3)nc3ccccc23)cc1F,Potency,[1],inactive
same,Potency,[3],inactive
CCOC(=O)c1ccc(-c2ccc3ncnc(NCc4csc(C)n4)c3c2)o1,Potency,[1],inactive
same,Potency,[3],inactive
NC(=O)C1CCN(c2nc(-c3cccc(F)c3)cs2)CC1,Potency,[1],inactive
same,Potency,[3],inactive
Cc1c(C(=O)NCC2CCCO2)[nH]c2c1C(=O)CC(c1ccco1)C2 (centres undefined),Potency,[1],inactive
same,Potency,[3],inactive
O=S(=O)(Nc1ccccc1)c1ccc(O)c2ncccc12,Potency,[1],inactive
same,Potency,[3],inactive
Cc1ccc(NS(=O)(=O)c2cc3c(cc2N[C@@H](C)CO)NC(=O)CC3)cc1Cl,Potency,[1],inactive
same,Potency,[7],22.5 µM (active)
same,Potency,[3],inactive
same,Potency,[12],inactive
N#Cc1c(-c2ccc(F)c(Br)c2)no[n+]1[O-],Potency,[1],3.98 µM (active)
same,Potency,[7],2.52 µM (active)
same,Potency,[3],inactive
same,Potency,[12],20.1 µM (active)
c1ccc(CNc2ccc(N3CCOCC3)cc2)cc1,Potency,[1],inactive
same,Potency,[7],12.7 µM (active)
same,Potency,[12],7.98 µM (active)
COC(=O)c1ccc(NC(=O)c2cc(-c3ccc(C)c(C)c3)nc3ccccc23)cc1,Potency,[1],inactive
same,Potency,[3],inactive
Cn1nnnc1Sc1ncnc2scc(-c3ccc(Cl)cc3)c12,Potency,[1],inactive
same,Potency,[3],inactive
Cc1nc(CN(C)c2ncnc3ccc(-c4ccc5c(c4)OCO5)cc23)cs1,Potency,[1],inactive
same,Potency,[3],inactive
Cc1c(C(=O)OCC2CC2)[nH]c2c1C(=O)CC(c1ccco1)C2 (centres undefined),Potency,[1],inactive
same,Potency,[7],8.96 µM (active)
same,Potency,[3],inactive
same,Potency,[12],1.59 µM (active)
COc1ccc(S(=O)(=O)Nc2cc(OC)cc3cccnc23)cc1,Potency,[1],inactive
same,Potency,[7],1.42 µM (active)
same,Potency,[12],inactive
CSc1ccc(CNc2ncnc3ccc(-c4c(C)noc4C)cc23)cc1,Potency,[1],inactive
same,Potency,[3],inactive
FC(F)(F)c1cccc(N2CCN(C(=S)Nc3nccc4ccccc34)CC2)c1,Potency,[1],inactive
same,Potency,[3],inactive
CC(C)(C)OC(=O)N1CCN(c2ccc(NCc3ccc(-c4ccc(C#N)cc4)nc3)cc2)CC1,Potency,[1],inactive
same,Potency,[7],inactive
same,Potency,[3],inactive
same,Potency,[12],15.9 µM (active)
O=C1CCCC2=C1C(c1ccccc1)N=C(Nc1nc3ccccc3o1)N2 (centres undefined),Potency,[1],inactive
same,Potency,[7],inactive
same,Potency,[3],inactive
same,Potency,[12],inactive
Cc1cc2c(s1)c1cnn(Cc3ccc(SC(F)(F)F)cc3)c(=O)c1n2C,Potency,[1],inactive
same,Potency,[3],inactive
Cc1ccc(-c2ccc(=O)n(CC(=O)NCc3ncc[nH]3)n2)cc1,Potency,[1],inactive
same,Potency,[3],inactive
Cc1ccc(CNc2ncnc3ccc(-c4ccoc4C)cc23)o1,Potency,[1],inactive
same,Potency,[3],inactive
